{"source": "PubChem BioAssay (NCATS)", "note": "Inconclusive results are not listed. Entries that show only a call come without a potency. Activity calls are given as the source filed them. The call rests on the fitted dose curve; in most records, active means well fitted inhibition curve with a large enough effect; inconclusive means small, poorly fitted or top-dose-only effect; inactive means no such curve, though single readings can be large or run the other way. Potency means the concentration at half of the fitted maximal effect."}
{"test": "Primary fluorescence-based thiol-reactive (MSTI) qHTS assay for identification of artifact compounds. (AID 1845221); further: nearly all actives have a fitted effect of over 65% in size;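 on activity change, negative = thiol reactive: thiol-reactive compounds lower the probe fluorescence signal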", "conditions": "MSTI thiol-reactivity probe, 1 h; series mostly up to 53.8 µM", "text": "PI: Alexander Tropsha Ph.D.\nUNC Eshelman School of Pharmacy\nUniversity of North Carolina, Chapel Hill, North Carolina\nHits from high-throughput screening (HTS) of chemical libraries are often false positives due to their interference with the assay detection technology. In response to this problem, we generated the largest publicly available library of chemical liabilities and developed a free webtool to predict HTS artifacts, both of which are described herein. More specifically, we generated, curated, and integrated HTS datasets for thiol reactivity, redox activity, and luciferase (firefly and nano) activity. Using these curated datasets, we developed and validated several Quantitative Structure-Interference Relationship (QSIR) models to predict nuisance behavior. […] These models were employed for virtual profiling of the National Center for Advancing Translational Science's (NCATS) in-house library, and 256 compounds for each assay were selected for the experimental validation of nuisance behavior. The BA for these external predictions ranged from 58 to 78% for compounds within the applicability domains of the models. […] The models developed in this study, along with aggregation models previously developed by our group (SCAM Detective) were implemented in \"Liability Predictor,\" an online tool which may be used as part of chemical library design or for triaging HTS hits. Both the models and the curated datasets are publicly available at https://liability.mml.unc.edu/.\nSEQUENCE No. (e.g., 1, 2, 3, etc.); […] (e.g., Cells, Incubation, Reagent, etc.); VALUE; DESCRIPTION.\n1; Reagent; 4 uL; […].\n2; Compounds and control; 16 nL; Kalypsis pin tool (Wako USA) equipped with a 1536-well pin head.\n4; Detection; Fluorescence, ViewLux microplate reader, 525 nm excitation, 598 nm emission.\nNOTES (numbers refer to Sequence numbers above)\n1. Assays determining (E)-2-(4-mercaptostyryl)-1,3,3-trimethyl-3H-indol-1-ium (MSTI) reactivity were performed as previously described in the literature with modifications for the quick identification of compounds reacting with thiol. In brief, 4 uL of MSTI or positive control Acetyl-MSTI (final concentrations of 4 uM and 4 uM, respectively) in assay buffer (2% DMSO in 1X PBS pH 7.4) was dispensed into all wells of a 1536-well assay plate (solid-bottom black plate; Greiner Bio One, Monroe, NC).\n2. A Wako Pin-tool (Wako Automation, Richmond, VA) was used to transfer 16 nL of compounds (consisting of 7-plates in qHTS format, final concentration range 18.3 nM to 114 uM) or control MLS001163887 (final concentration range 1.22 nM to 40 uM).\n3. Plates were centrifuged (121xg, 15 seconds) and incubated for 1 hour at room temperature protected from light.\n4. Samples were read for fluorescence (Ex/Em = 525(20)/598(25) nm) on a ViewLux CCD imager (PerkinElmer). Data were normalized to Acetyl-MSTI (0% activity) and MSTI (100% activity) and the resulting percent inhibition data were fitted to a 4-parameter Hill equation using NCATS in-house software."}
{"smiles": "NNC(=O)c1nn(Cc2ccc(Cl)cc2Cl)c2ccccc12", "Potency": "inactive"}
{"smiles": "C[C@]12CC[C@H](O)CC1=CC[C@@H]1C2CC[C@]2(C)[C@@H](C3=CC(=O)OC3)CC[C@]12O", "note": "(stereo not given in full)", "Potency": "inactive"}
{"smiles": "N#CC(O[C@@H]1O[C@H](CO)[C@@H](O)[C@H](O)[C@H]1O)c1ccccc1", "note": "(stereo not given in full)", "Potency": "inactive"}
{"smiles": "C[C@H]1CN(CC[C@H](O)C2CCCCC2)CC[C@@]1(C)c1cccc(O)c1", "Potency": "inactive"}
{"smiles": "C=C1[C@@H](C)C2[C@H](Cc3ccccc3)NC(=O)[C@@]23C(/C=C/C[C@H](C)C[C@@](C)(O)/C=C/[C@@H]3OC(C)=O)[C@@H]1O", "note": "(stereo not given in full)", "Potency": "inactive"}
{"smiles": "Nc1ncnc2c1ncn2[C@@H]1O[C@@H]2COP(O)(=S)O[C@H]2[C@H]1O", "note": "(stereo not given in full)", "activity change, negative = thiol reactive": "-11.9% [at 11.5 µM] (inactive)"}
{"smiles": "CC1CCCC(=O)CCC/C=C/c2cc(O)cc(O)c2C(=O)O1", "note": "(stereo not given)", "Potency": "14.7 µM (active)"}
{"smiles": "CNC(=O)c1cc(C#N)cc(C)c1NC(=O)c1cc(Br)nn1-c1ncccc1Cl", "Potency": "inactive"}
{"smiles": "CC(C)(O)/C=C/C(=O)[C@](C)(O)[C@H]1[C@H](O)C[C@@]2(C)[C@@H]3CC=C4[C@@H](C[C@H](O)C(=O)C4(C)C)[C@]3(C)C(=O)C[C@]12C", "Potency": "inactive"}
{"smiles": "C=C(C)[C@@]12O[C@@H]1[C@@]1(C)C(=CC2=O)CC[C@@H](OC(C)=O)[C@@H]1C", "Potency": "inactive"}
{"smiles": "Cc1ccccc1C1=CCN(C)CC1", "Potency": "inactive"}
{"smiles": "COC[C@]12CN(C)C3C4[C@H](OC)[C@H]1C3(C(OC)C[C@H]2O)[C@H]1C[C@@]2(O)[C@H](OC(=O)c3ccccc3)[C@@H]1[C@]4(O)[C@@H](O)[C@@H]2OC", "note": "(stereo not given in full)", "Potency": "inactive"}
{"smiles": "C[C@]12CC[C@H](O)C[C@H]1CC[C@@H]1[C@@H]2[C@H](O)C(=O)[C@]2(C)[C@@H](c3ccc(=O)oc3)CC[C@]12O", "Potency": "inactive"}
{"smiles": "Cc1sc2c(c1C)C(c1ccc(Cl)cc1)=N[C@@H](CC(N)=O)c1nnc(C)n1-2", "Potency": "inactive"}
{"smiles": "CC1=CC(=O)[C@@H](O)[C@@]2(C)C1C[C@H]1OC(=O)[C@H](O)[C@@]3(O)[C@@H](C)[C@@H](O)[C@H](O)C2[C@@]13C", "note": "(stereo not given in full)", "Potency": "inactive"}
{"smiles": "C[C@]12CC[C@H](O[C@@H]3O[C@H](CO)[C@@H](O)[C@H](O)[C@H]3O[C@@H]3O[C@H](CO)[C@@H](O)[C@H](O)[C@H]3O)CC1=CC[C@@H]1[C@@H]2CC[C@]2(C)[C@@H](C3=CC(=O)OC3)CC[C@]12O", "Potency": "inactive"}
{"smiles": "Cc1cccc(NC(=O)NC2N=C(c3ccccc3)c3ccccc3N(CC(=O)c3ccccc3C)C2=O)c1", "note": "(stereo not given)", "Potency": "inactive"}
{"smiles": "CCOc1ccc(Oc2ccc(OCc3cc(F)ccc3F)cc2)c(N)c1", "Potency": "8.44 µM (active)"}
{"smiles": "CN1C(=O)[C@@H](Cc2c[nH]c3ccccc23)N=C(c2ccccc2F)c2ccccc21", "Potency": "inactive"}
{"smiles": "O=C1Nc2ccc3ncsc3c2/C1=C/c1cnc[nH]1", "Potency": "inactive"}
{"smiles": "CC(=O)O[C@H]1C[C@@H](C)O[C@H]2O[C@@H]3CC4CC[C@@H]5C(CC[C@]6(C)[C@@H](C7=CC(=O)OC7)CC[C@]56O)[C@@]4(C=O)C[C@H]3O[C@]21O", "note": "(stereo not given in full)", "Potency": "inactive"}
{"smiles": "C=CC/C=C\\C/C=C\\CCCCCCCc1cc(O)cc(O)c1", "Potency": "inactive"}
{"smiles": "CC(=O)OC[C@]12C[C@H](OC(=O)CC(C)C)C(C)=C[C@H]1O[C@@H]1[C@H](O)C[C@@]2(C)[C@]12CO2", "Potency": "inactive"}
{"smiles": "N#Cc1ccc(N2CCN(C(=O)COc3ccc4[nH]cc(CCN)c4c3)CC2)cc1", "Potency": "inactive"}
{"smiles": "COC(=O)C12C(=O)C(C)(O)C(=O)C1(C)C(C)=CC1C3(C=O)CCC(OC(C)=O)C(C)(C)C3CCC12C", "note": "(stereo not given)", "Potency": "inactive"}
{"smiles": "CCOC(=O)C1(CCc2ccccc2)CCN(Cc2ccc(NC(C)=O)cc2)CC1", "Potency": "inactive"}
{"smiles": "CC(=O)O[C@@H]1[C@@H](O)[C@H]2O[C@@H]3C=C(C)[C@@H](O)C[C@]3(CO)[C@]1(C)[C@]21CO1", "Potency": "inactive"}
{"smiles": "C[C@H]1CCC/C=C/C2C[C@H](O)C[C@H]2[C@H](O)/C=C/C(=O)O1", "note": "(stereo not given in full)", "Potency": "inactive"}
{"smiles": "COc1ccc2c3c4n(c2c1)[C@@H](C=C(C)C)OOC(C)(C)C[C@@H]4N1C(=O)[C@@H]2CCCN2C(=O)[C@]1(O)[C@H]3OCC=C(C)C", "Potency": "inactive"}
{"smiles": "C=C1[C@@H](C)[C@H]2[C@H](Cc3ccccc3)NC(=O)[C@]23OC(=O)/C=C/C(=O)CCC[C@@H](C)C/C=C/[C@H]3[C@@H]1O", "Potency": "inactive"}
{"smiles": "CN1CCc2cc3c(cc2C1C1OC(=O)c2c1ccc1c2OCO1)OCO3", "note": "(stereo not given)", "Potency": "inactive"}
{"smiles": "CCC1CN2CCC3(C(=O)Nc4cccc(O)c43)C2CC1/C(=C/OC)C(=O)OC", "note": "(stereo not given)", "Potency": "inactive"}
{"smiles": "CNc1ccc2oc(C[C@H]3O[C@@]4(CC[C@H]3C)O[C@H](C(C)C(=O)c3ccc[nH]3)[C@H](C)C[C@H]4C)nc2c1C(=O)O", "note": "(stereo not given in full)", "Potency": "2.38 µM (active)"}
{"smiles": "C=C(CO)[C@@]12O[C@@H]1[C@@]1(C)C(=CC2=O)CC[C@@H](O)[C@@H]1C", "Potency": "inactive"}
{"smiles": "C/C=C(\\C)C(=O)OC1C2C3(C)CCC(OC4CC(OC)C(OC5OC(C)C(O)C(OC)C5O)C(C)O4)CC3CCC23OC32CCC(C(C)=O)C2(C)C1OC(=O)/C(C)=C/C", "note": "(stereo not given)", "activity change, negative = thiol reactive": "84.6% [at 11.5 µM] (inactive)"}
{"smiles": "C/C=C1/CN2CC[C@]34C(=Nc5ccc(OC)cc53)C2C[C@@H]1C4(CO)C(=O)OC", "note": "(stereo not given in full)", "Potency": "inactive"}
{"smiles": "O=C(C[C@@H]1NCCC[C@H]1O)Cn1cnc2ccccc2c1=O", "Potency": "inactive"}
{"smiles": "CN1C[C@@H]2CN(c3ccc(-c4ccccc4)nn3)C[C@@H]2C1", "Potency": "inactive"}
{"smiles": "C[C@]12CC[C@H](O)C[C@@H]1CC[C@@H]1[C@@H]2CC[C@]2(C)[C@@H](C3=CC(=O)OC3)CC[C@]12O", "Potency": "inactive"}
{"smiles": "C[C@H]1C/C=C/[C@H]2[C@@H]3O[C@]3(C)[C@@H](C)[C@H]3[C@H](Cc4ccccc4)NC(=O)[C@]32OC(=O)O/C=C/[C@@](C)(O)C1=O", "Potency": "inactive"}
